Compound activity: PubChem BioAssay, several laboratories
A selection: hits, their analogues and other compounds. The true share with any hit is near 9.6%.
Insulin prom up – MIN6 insulin promoter up-regulation. AID 1625. z-score at 5 µM. 190,000 compounds, 0.3% hits. MIN6 insulin promoter-GFP reporter, high-content imaging; stronger effect = higher value;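 active means z-score above 3 at 5 µM with at least 500 cells counted in the well; inconclusive means wells under 500 cells, flagged as cytotoxic or low count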
PTEN del growth – suppresses growth of cells with PTEN deletion | HCT116 PTEN-null viability, CellTiter-Glo, 60 h; stronger effect = lower value | viability, % at 10 µM | 140,000 compounds, 1.2% hits | AID 827;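 active means viability at or below a set limit, 4 SD under the median of all tested compounds, cut at about 3.7% in these data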;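 further: PTEN knockout HCT116 line with beta catenin targeted HCT116 as companion control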
Autophagy mod – autophagy modulation, high-content screen; MEF GFP-LC3 puncta imaging; test concentration mostly 10 µM; calls only at 10 µM (by protocol); 190,000 compounds, 0.98% hits;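 active means percentage of spot-positive cells more than 3 SD above its plate mean, without a fluorescence outlier flag or 80% toxicity; inconclusive means no clear call, values can overlap the other calls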;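 further: spot-positive cell cutoff set from DMSO-treated cells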
L major viab – inhibitors of Leishmania major promastigote growth. Leishmania major promastigotes, resazurin fluorescence viability. inhibition, % at 10 µM. 200,000 compounds, 9% hits. AID 1063; in the data active means inhibition above about 50%;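 further: promastigotes grown with compound for 44 hours at 28 °C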
INS promoter inh – TRM-6 insulin promoter activity inhibition | 130,000 compounds, 0.9% hits | inhibition, % at 2 µM | TRM-6 cells (human fetal islet line), insulin promoter-eGFP reporter, imaging; reporter expression induced with tamoxifen;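 active means inhibition above the mean plus 3 SD, with well images judged a real hit on visual review, cut at about 60% in these data, passing the limit was not always enough; inconclusive means inhibition over the cutoff but images rejected on review; inactive means inhibition not above the cutoff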
bCat KO growth – beta-catenin-lacking colon tumor cell growth suppression | HCT116 beta-catenin knockout viability, CellTiter-Glo, 60 h; stronger effect = lower value | viability, % at 10 µM | 140,000 compounds, 1.5% hits;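 active means viability at or under a set limit, the compound median less 4 SD, cut at about 6% in these data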;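 further: 0% = Hyamine 1622 control at 20 µM and 100% = untreated cell control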
The depositor's hits bear a star; i = inactive; ? = inconclusive; . = not tested or not shown; + = active, no number.

SMILES | Insulin prom up | PTEN del growth | Autophagy mod | L major viab | INS promoter inh | bCat KO growth
O=C(NCCCN1CCOCC1)c1ccc(Sc2ccccc2Cl)c([N+](=O)[O-])c1 | 0.59 | 76 | i | 94* | -32 | 60
O=C(NN1CCOCC1)c1cccc2ccccc12 | 0.02 | 101 | i | -3 | . | 109
COc1ccc2[nH]c(C)c(C(=O)CN3CCN(C/C=C/c4ccccc4)CC3)c2c1 | -0.91 | 77 | i | 62* | 42 | 78
CCn1cc(CNC(=O)c2cccc([N+](=O)[O-])c2)c(C)n1 | -0.38 | 91 | i | -2 | . | 93
CNC(=S)N1N=C(c2ccc(C)cc2)CC1c1ccc(Cl)cc1 (centres undefined) | . | 50 | i | 100* | -11 | 42
CCCC(c1nnnn1CC(=O)OCC)N(Cc1cc2c(C)cc(C)cc2[nH]c1=O)C1CCCC1 (centres undefined) | -0.24 | 86 | i | 55* | . | 93
O=C1C(=Cc2cccn2-c2ccccc2)C(=O)c2ccccc21 | 0.8 | 89 | i | -2 | -36 | 82
CCOC(=O)c1cnc(SC)nc1Nc1cccc2ccccc12 | . | 62 | i | 4 | 12 | 67
C[C@@H]1CN(C2CCN(Cc3nc(C(c4ccccc4)c4ccccc4)no3)CC2)C[C@H](C)O1 | -0.59 | . | i | 85* | -40 | .
CCOC(=O)C1=C(C)N(c2ccccc2)C(=O)NC1c1cccc([N+](=O)[O-])c1 (centres undefined) | . | 87 | i | 95* | 7 | 89
Cc1ccc(S(=O)(=O)N2CCOCC2)cc1NC(=O)CNCC1CCCCC1 | 0.34 | . | i | 74* | . | .
CC(OC(=O)c1cccc(S(=O)(=O)Nc2ccccc2F)c1)C(=O)NCc1ccc2c(c1)OCO2 (centres undefined) | -0.22 | 92 | i | 0 | 19 | 95
O=C(O)C1CCCN1c1ncccc1[N+](=O)[O-] (centres undefined) | 0.48 | . | i | -3 | . | .
Cc1[nH]n(-c2ccccc2)c(=O)c1C=Nc1ccc(S(=O)(=O)Nc2nccs2)cc1 | . | . | i | -3 | -20 | .
O=C(NCC1CCCO1)C1CC(=O)N(c2ccc(F)c(Cl)c2)C1 (centres undefined) | -0.64 | 105 | i | -10 | . | 105
Cc1nccn1CC(=O)N/N=C/c1cccc(O)c1 | -0.03 | 87 | i | 61* | 3 | 98
Cc1ccc(C(=O)OCC(=O)Nc2ccc3[nH]c(=O)[nH]c3c2)cc1[N+](=O)[O-] | -0.14 | . | . | . | . | .
COC(=O)c1ccc(NC(=O)CNc2ccccc2)cc1 | 1.1 | . | i | 76* | . | .
C=CCN(c1ccccc1)S(=O)(=O)c1cccc(C(=O)Nc2nc3ccccc3[nH]2)c1 | -0.28 | 81 | i | 28 | . | 81
Cn1c(NCCCN2CCOCC2)nc2c1c(=O)n(Cc1ccc(Cl)c(Cl)c1)c(=O)n2C | -0.2 | 41 | i | 99* | . | 30
COc1ccc(N(C(=O)Cc2cccs2)C2C=CS(=O)(=O)C2)cc1 (centres undefined) | 3.1* | . | i | -1 | . | .
CC(C)Cn1c(N)c(C(=O)COC(=O)CC23CC4CC(CC(C4)C2)C3)c(=O)n(C)c1=O | ? | 8 | i | 98* | -17 | 7
O=[N+]([O-])c1ccccc1NCCOc1ccccc1 | 0.17 | 85 | i | -6 | 0 | 86
CCN(CC)c1nc(-c2ccccn2)nc(-c2ccccc2)c1C#N | -4.3 | . | i | 71* | . | .
CCOC(=O)c1cc(OC(=O)c2cccnc2)n(-c2ccccc2)n1 | -0.29 | 84 | i | -12 | -28 | 96
SMILES | Insulin prom up | PTEN del growth | Autophagy mod | L major viab | INS promoter inh | bCat KO growth
CCn1nc(C)c(CN2CCCC(CO)(Cc3ccccc3)C2)c1C (centres undefined) | -0.22 | . | i | 61* | . | .
Nc1ccc(Br)cc1-c1nc2ccccc2[nH]c1=O | -4.9 | . | i | 9 | . | .
COc1ccc2nc(NC(=O)CCn3cccc3)sc2c1 | 0.97 | 104 | i | 56* | -73 | 102
CCOC(=O)c1[nH]c(C=O)c(C(=O)OCC)c1C | 1.1 | . | i | 88* | -364 | .
O=C(Nc1nnc(C2CC2)o1)c1ccc(S(=O)(=O)N2CCCc3ccccc32)cc1 | -0.06 | 15 | i | 99* | . | 12
Cc1nc2sccn2c1-c1nc(-c2cc3ccccc3o2)cs1 | -0.03 | 72 | i | -2 | 6 | 74
O=C(OCc1nc2ccccc2s1)[C@@H]1CCCN1S(=O)(=O)c1ccccc1F | 0.67 | 84 | i | -4 | 7 | 83
COc1cccc(-n2c(N)c(C(=O)Nc3c(C)n(C)n(-c4ccccc4)c3=O)c3nc4ccccc4nc32)c1 | -0.16 | . | . | . | . | .
Cn1c2c(c(=O)n(C)c1=O)C(c1cccc(Br)c1)C1C(=O)c3ccccc3C1=N2 (centres undefined) | . | . | i | 1 | -37 | .
Cc1ccc(NC(=O)CSc2ncn(-c3ccccc3)n2)cc1C | . | 92 | i | 97* | -6 | 102
O=C(Nc1nc(-c2ccccn2)cs1)c1cc2ccccc2o1 | 1.2 | . | i | 100* | -14 | .
CCc1nccn1S(=O)(=O)c1ccc(OC)c(C)c1C | -0.4 | 109 | i | 2 | 15 | 99
O=C1C(Cc2ccc(F)cc2)SC(=Nc2ccccc2)N1c1ccccc1 (centres undefined) | -0.84 | 104 | i | 41 | . | 91
COc1ccc(-c2c(C#N)c(SCC(=O)Nc3ccccc3)nc3c2CCCC3)cc1 | . | . | i | 92* | -270 | .
O=C(O)c1ccc(N/N=C/C=C/c2ccccc2)cc1 | -0.63 | . | . | . | . | .
CC(C)(C)CC(=O)Nc1cccc2c1CCCC2 | . | 99 | i | -1 | -45 | 105
CCCCCCCOC(=O)C[N+](C)(C)CCOC1CC2CCC1(C)C2(C)C (centres undefined) | ? | 1.3* | i | 100* | . | 1.6*
O=C(CSc1nnc(-c2cccs2)o1)N1CCCCC1 | 0.1 | 107 | i | -7 | . | 100
Cc1c(Cl)c([N+](=O)[O-])nn1Cc1ccc(C(=O)N/N=C\c2cccc(Br)c2)o1 | . | 77 | i | 55* | 43 | 84
COc1cccc(N=Nc2c(=O)[nH]n3c(=O)cc(C)[nH]c23)c1 | -0.49 | 96 | i | -5 | -21 | 97
CN(CC(=O)Nc1ccncc1)S(=O)(=O)c1ccc(Br)cc1 | -1.2 | 93 | i | -1 | 9 | 92
C=C(CCC(=O)c1ccccc1)C(=O)c1ccccc1 | . | 0.5* | i | 100* | . | 0.4*
CC(=O)N(c1nc(/C=C\C(=O)O)cs1)c1ccccc1F | 0.1 | . | . | . | . | .
CCCC(=O)NC(c1cccs1)c1cc(Cl)c2cccnc2c1O (centres undefined) | -2.1 | . | i | 99* | . | .
COc1cc(/C=C(\C#N)c2ccccn2)ccc1OCC(=O)Nc1c(Cl)cccc1Cl | -0.82 | 87 | i | 3 | -33 | 81
CC(C)Cn1c(/C=C/c2ccccc2)nc2ccccc21 | -0.13 | 63 | i | 46 | -47 | 59
Cn1nc(C(=O)NCc2ccc(F)cc2)c2ccccc2c1=O | . | 71 | i | -3 | . | 86
CCN(CC)CCCOC(=O)c1ccc(OC)cc1O | 0.24 | . | i | 74* | . | .
CCOC(=O)c1cnc(-n2nc(C)cc2C)nc1N1CCOCC1 | 0.92 | 103 | i | 5 | -50 | 101
O=C(Nc1ccc(C(=O)Oc2ccccc2)c(O)c1)c1ccccc1 | -0.5 | . | i | -8 | 0 | .
